Measurements: PubChem BioAssay AID2704 (Broad Institute, 2010)
Active and inactive are the calls of the source.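 How the source made its calls: active means a dose-dependent loss of polyadenylated product, with a fitted EC50, the dose giving half the full effect; inactive means no dose-dependent effect seen.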

Assay: inhibitors of in vitro mRNA polyadenylation, dose response, orthogonal assay for polyadenylation inhibitor project, cell lysate, S. cerevisiae extracts, radioactive, gel readout (AID 2704)
Conditions: S. cerevisiae extract, GAL7 RNA polyadenylation

EC50, active:
Cc1ccc2nc(/C(C#N)=C/c3ccc([N+](=O)[O-])o3)[nH]c2c1 700 µM
COc1cc(/C=C2/CC/C(=C/c3ccc(O)c(OC)c3)C2=O)ccc1O 400 µM
N#CC1(C#N)C2=C(CCCC2)NC(c2ccccc2)C1(C#N)C#N (stereo unspecified) 280 µM
Cc1ccc(-c2nn3c(C)nnc3s2)cc1NC(=O)CSc1ccc(Cl)cc1 900 µM
CCOc1cc(/C=C2\N=C(SC(C)C(N)=O)N(c3ccc(OC(F)F)cc3)C2=O)ccc1O (stereo unspecified) 410 µM
N#C/C(=C/c1ccc([N+](=O)[O-])o1)c1nc2ccccc2[nH]1 1100 µM
